High-throughput results as filed in PubChem BioAssay.
Shown are actives, neighbours in structure and some others; about 1.2% of the full set was active somewhere.
RTF Ca sens inh: cardiac RTF calcium sensitivity inhibitors, primary screen, biochemical, IANBD-TnC fluorescence, EC70 calcium; Troponin I, cardiac muscle (Homo sapiens) + Troponin T, cardiac muscle (Homo sapiens) + …; IANBD-labeled cardiac RTF, Ca2+ fluorescence; inhibition, % at 7.15 µM; actives 0.12% (n = 340,000); AID 493244, 2011;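 active = inhibition above the mean inhibition of all tested compounds plus 3 SD, cut at about 17% in these data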;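 also: assay run at fixed EC70 calcium of 1.6 mM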
E coli Lon inh: inhibitors of E. coli Lon protease, primary screen, biochemical, fluorescence polarization; P0A9M0; actives 0.42% (n = 360,000); purified E. coli Lon protease; AID 602123, 2011; inhibition, % at 7.94 µM; in the data active = inhibition above about 13%, passing the limit was not always enough;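 also: 0% = enzyme with probe and DMSO and 100% = no enzyme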
Bcl-xL primary: inhibitors of human Bcl-xL, primary screen, biochemical, fluorescence polarization, HTS; AID 2129, 2009; GST-Bcl-xL / FITC-Bim BH3 peptide fluorescence polarization; actives 0.7% (n = 320,000); inhibition, % at 10.9 µM;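 active = inhibition above the mean of all tested compounds plus 3 SD, cutoff set per campaign, cut at about 30% in these data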;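 also: 0% = DMSO wells and 100% = unlabeled Bim-BH3 peptide competitor; inhibitors lower millipolarization by displacing the labeled peptide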
cardiac RTF act: cardiac RTF calcium sensitivity activators, primary screen, biochemical, IANBD-TnC fluorescence, EC20 calcium; AID 493008, 2010; activation, % at 7.2 µM; Troponin I, cardiac muscle (Homo sapiens) + Troponin T, cardiac muscle (Homo sapiens) + …; actives 0.24% (n = 340,000); IANBD-labeled TnC RTF fluorescence at EC20 calcium; 0% EC20 calcium, 100% full calcium;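 active = activation above the mean over all tested compounds plus 3 SD, cut at about 30% in these data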;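 also: rise in fluorescence read as greater calcium sensitivity of cardiac thin filaments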
GLD-1 TGE inh: GLD-1/TGE RNA complex disruptors, primary screen, biochemical, fluorescence polarization. purified GLD-1 + fluorescein TGE RNA. inhibition, % at 5.96 µM. actives 0.44% (n = 320,000);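 active = percent inhibition above a per-plate cutoff, the plate mean of test compounds plus 3 SD, cut at about 30% in these data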;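 also: 0% = DMSO wells with GLD-1 and probe and 100% = wells lacking GLD-1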
Target sequence (Q17339 whole entry, looked up): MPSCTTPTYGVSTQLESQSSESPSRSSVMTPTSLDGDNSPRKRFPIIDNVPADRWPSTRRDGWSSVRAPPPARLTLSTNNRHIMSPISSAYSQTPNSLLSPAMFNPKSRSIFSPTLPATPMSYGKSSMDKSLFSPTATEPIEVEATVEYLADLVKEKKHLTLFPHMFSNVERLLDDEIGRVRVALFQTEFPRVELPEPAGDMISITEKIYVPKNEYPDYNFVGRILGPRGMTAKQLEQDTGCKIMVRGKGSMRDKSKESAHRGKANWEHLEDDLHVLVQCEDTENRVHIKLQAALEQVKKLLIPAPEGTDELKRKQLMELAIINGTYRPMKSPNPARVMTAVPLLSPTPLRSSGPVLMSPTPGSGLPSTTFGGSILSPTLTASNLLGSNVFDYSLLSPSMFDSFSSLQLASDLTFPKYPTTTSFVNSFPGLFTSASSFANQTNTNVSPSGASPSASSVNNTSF
eLon confirm: E. coli Lon protease inhibitor retest, confirmation, biochemical, fluorescence polarization. shares compounds with E coli Lon inh. purified E. coli Lon. inhibition, % at 7.94 µM. actives 31% (n = 1,400). AID 602230, 2012; in the data active = inhibition above about 16%;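 also: 0% = enzyme with probe and DMSO and 100% = no enzyme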
* marks the source's active call; other numbers are inactive results; / = no result given.

SMILES | RTF Ca sens inh | E coli Lon inh | Bcl-xL primary | cardiac RTF act | GLD-1 TGE inh | eLon confirm
COCCCNc1ccn2nc(-c3ccccc3)cc2n1 | / | 3 | / | / | / | /
O=c1c(-c2ccccc2)coc2c(CN3CCCC3)c(O)ccc12 | -5 | -1 | 1 | 2 | 4 | /
O=S(=O)(NCCN1CCOCC1)c1ccc(Cl)c(Cl)c1 | -3 | 16* | 5 | -3 | 6 | -1
O=c1[nH]c2ccccc2nc1/C=C/c1ccccc1 | -4 | 14* | 10 | 16 | 0 | -36
CN1C(C)(C)CC(NC(=O)c2ccco2)CC1(C)C | -7 | -6 | 4 | -1 | 3 | /
CN=c1scc(-c2cccs2)n1/N=C/c1ccc(O)c(O)c1O | 10 | 28* | 22 | -5 | 8 | 14
CC1CCN(C(=O)C(=O)c2cn(CC(=O)N3CCCCCC3)c3ccccc23)CC1 | 3 | 5 | 0 | -3 | 2 | /
CC1CCc2sc(C(=O)N(C)CC(=O)Nc3cccc(F)c3)cc2C1 (stereo not given) | 3 | 16* | -10 | 1 | 0 | -4
C/C(=N\NC(=O)c1ccc(Cl)cc1)c1cccnc1 | 0 | 3 | -7 | -6 | -2 | /
COc1cc(-c2nc3ccccn3c2/N=C/c2ccc(F)cc2)ccc1O | -5 | -7 | 4 | -2 | -2 | /
Nc1nc(N)c(N=Nc2ccccc2)c(=O)[nH]1 | 5 | 2 | / | -4 | / | /
COc1ccc(OC)c(S(=O)(=O)N2CCC(C(=O)NCC3CCCO3)CC2)c1 (stereo not given) | 8 | 32* | -1 | 3 | 5 | 15
CN1CCN(/N=C/c2ccc(-c3ccccc3)cc2)CC1 | -8 | -1 | 5 | -6 | 5 | /
Cc1ccccc1-n1ccnc1SCC(=O)Nc1cccc(S(=O)(=O)NC2=NCCC2)c1 | -8 | 17* | / | 1 | 2 | -1
Cc1cc(C(=O)COc2cccc3cccnc23)c(C)n1C | -134 | 71* | 147* | 53* | 151* | 2
Cc1sc2nc(COC(=O)c3cccc(OC(F)F)c3)[nH]c(=O)c2c1C | 0 | -10 | 3 | 4 | 4 | /
Cc1cc(C)n(-c2nnc(C)n2N)n1 | -5 | -1 | 2 | 3 | -3 | /
CCn1cc(CN2CCC(n3nccc3NC(=O)c3ccccc3C)CC2)c(C)n1 | -4 | 45* | 4 | -7 | 0 | -5
CN(Cc1ccccc1)C(=O)CN1C(=O)c2ccc([N+](=O)[O-])cc2C1=O | -6 | 19* | -1 | -9 | -3 | -1
COc1ccc(Cl)cc1Nc1cc(C)nc2ncnn12 | / | 5 | / | / | / | /
CN1C=CC2=C(C#N)C(N)C(C#N)(C#N)C(c3ccccc3)C2C1 (stereo not given) | -36 | 17* | 90* | 40* | 46* | -31
O=C(CCCN1C(=O)/C(=C\c2cccs2)SC1=S)Nc1ccc(O)cc1C(=O)O | -3 | -20 | 17 | -2 | -3 | /
COc1cc(C2C3C(=O)N(c4ccc(F)cc4)C(=O)C3ON2c2ccccc2)ccc1O (stereo not given) | -5 | 4 | 5 | 1 | 0 | /
COc1ccc(NC(=O)Nc2nccs2)cc1 | -2 | 16* | 2 | -2 | 3 | -3
OCCN1CCN(CC(O)COCCOc2ccc(Br)cc2)CC1 (stereo not given) | -3 | 69* | 6 | 3 | 2 | -2
CCOc1ccc(CN(C)C(=O)c2cc3ccccc3o2)cc1OC | -18 | 4 | -1 | -1 | -6 | /
O=C(c1[nH]ncc1-c1ccccc1)C1CO1 (stereo not given) | -13 | 50* | 2 | 12 | 4 | 21*
C=CCCC(=O)NC1CCCc2c1cnn2-c1ccccc1F (stereo not given) | -4 | 29* | 2 | 0 | 0 | 2
COc1ccc(-c2nc3c(C)cc(Br)cn3c2Cc2ccc(C)cc2)cc1OC | / | 28* | / | / | / | -10
COc1ccccc1N1CCN(C(=O)CCC(=O)N2CCN(c3ccccc3OC)CC2)CC1 | 1 | -1 | 1 | -5 | -10 | /
